Results as given in PubChem BioAssay (NCI).
This is part of a sample that, as a whole, favours compounds with a hit. Of some 83,000 tested, about 20% had one in any assay.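 Percent growth is the endpoint: 0 to 100 indicates growth inhibition (40 means 60% inhibition), 0 means no net growth, and negative values indicate cell death.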 Values without a mark were called inactive. Calls of active or inactive are those of the source. Rule for the calls: active = growth percent below 10; inactive = the rest.

The compounds below were run on SNB-19 CNS (assay: NCI-60 one-dose screen, 48 h (100 = growth as untreated, 0 = no growth, -100 = all killed)). Settings: 10 µM unless noted.

Row | SMILES | growth
1 | CCOC(=O)c1c(NC(=O)c2ccccc2)sc2c3c(ccc12)OCN(C)C3 | 8.15% (active)
2 | COc1ccc(NC(=O)c2ccc(Nc3ncnc4c3cnn4-c3cccc(F)c3)cc2)cc1 | 94.7%
3 | COC(=O)c1c(C)nc(C)c2c1C(=O)C=C(NCc1ccccc1)C2=O | 93.2%
4 | CS(=O)(=O)Nc1cc(-c2ccc3ncnc(Nc4ccc5c(cnn5Cc5ccncc5)c4)c3c2)cnc1Cl | 60%
5 | S=c1ccnc[nH]1 | 102%
6 | Cc1ccc(S(=O)(=O)c2nc(-c3ccccc3)oc2SCC(N)=O)cc1 | 99.5%
7 | CN(C)Cc1ccc(NC(=O)c2cncc(C#Cc3cnc(N)c4ncccc34)c2)cc1C(F)(F)F | -8.43% (active)
8 | COc1cc(/C=C/c2cn[nH]c2-c2ccc(C)cc2)cc(OC)c1OC | 48.2%
9 | CCOC(=O)C(CCN(C)C)c1ccccc1 (centres undefined) | 105%
10 | O=C(/C=C/c1ccccc1)N(C1CCCCC1)C1CCCCC1 | 87.7%
11 | CC1(C)CC[C@]23CC[C@]4(C)[C@H](CC[C@@H]5[C@@]6(C)CCNCC(C)(C)[C@@H]6CC[C@]54C)[C@H]2[C@H]1OC3 | 103%
12 | Cc1nc2sc(C(=O)Nc3cccc4ccccc34)c(N)c2cc1C(=O)c1ccccc1 | 26.9%
13 | Cc1ccc(O)c(NC(=O)c2cccc(Nc3ccnc(C(F)(F)F)c3)c2)c1 | 90.5%
14 | N#CSc1c[nH]c2ccc(/C=C/C(=O)/C=C(O)/C=C/c3ccc4[nH]cc(SC#N)c4c3)cc12 | 46.2%
15 | COC(=O)/C(CCC=C(C)C)=C1\[C@@H](OC(C)=O)C[C@@]2(C)[C@H]1C/C(=N/O)[C@H]1[C@@]3(C)CC/C(=N\O)[C@@H](C)[C@@H]3CC[C@@]12C | 88.9%
16 | Nc1cccc(-c2ccc(COc3ccc(CC4SC(=O)NC4=O)cc3)cc2)c1 (centres undefined) | 69.3%
17 | CCOC(=O)c1cnn(CC(C)O)c1NC(=O)NCc1cccc(F)c1 (centres undefined) | 107%
18 | O=S(Nc1ccccc1)c1ccc(Cl)cc1 (centres undefined) | 96.8%
19 | CCOC(=O)C1=C(CC(O)c2ccc(OC)cc2OC)NC(=O)NC1c1ccccc1 (centres undefined) | 99.8%
20 | CCn1cc(C(=O)O)c(=O)c2cc(F)c(N3CCN(CC(=O)Nc4ccccc4)C(C)C3)c(F)c21 (centres undefined) | 99.1%

Row | SMILES | growth
21 | CCN(CC)c1ccc(-c2cc(-c3cc(OC)c(OC)c(OC)c3)nc(N3CCC(O)CC3)c2C#N)cc1 | 15.4%
22 | C=C(C)[C@@H]1CC[C@]2(C)[C@H](C=CC3=C4C[C@@](C)(CO)CC[C@]4(C)CC[C@]32C)[C@@]1(C)CCCN | 34.3%
23 | CS(=O)/C(C#N)=C\C=C\c1cccc(Cl)c1 (centres undefined) | 27.2%
24 | CC1=C(Cl)C(=O)c2cc(C)ccc2C1=O | 106%
25 | N#Cc1ccc(O)c(C2=NCC(c3ccc(-c4ccccc4)cc3)O2)c1 (centres undefined) | 18%
26 | CC[C@H](Nc1nc(N)nc(C)c1C#N)c1nc2cccc(CN(C)c3ncc(C(=O)NO)cn3)c2c(=O)n1-c1ccccc1 | 11%
27 | Cc1nc2ccccc2c(/C=C/c2ccc(F)cc2)c1C(=O)/C=C/c1ccccc1 | 38.2%
28 | O=C(CN1C(=O)S/C(=C\C(Cl)=C\c2ccccc2)C1=O)NC1CCS(=O)(=O)C1 (centres undefined) | 86.8%
29 | Nc1[nH]nc2nc(-c3ccccc3)n3c4ccccc4nc3c12 | 106%
30 | CC(C)(C)OC(=O)CN1CCc2c(sc3ncnc(N4CCN(c5ccc(F)cc5)CC4)c23)C1 | 88%
31 | N#Cc1nn(-c2cc(=O)[nH]c3ccc(Br)cc23)c(N)c1C#N | 105%
32 | O=c1oc2ccccc2cc1-c1nn(-c2ccccc2)cc1-c1nn[nH]n1 | 98%
33 | COc1ccc(/C=N/NC(=O)Cn2c(-c3ccc(S(C)(=O)=O)cc3)nc3ccccc32)cc1 | 100%
34 | CC(C)n1c2ccc(Br)cc2c2c3c(c4c5ccccc5ccc4c21)C(=O)NC3=O | 102%
35 | CCOC(=O)C1=C(c2ccccc2)N=C2N(c3ccccc3)N=C(C(C)=O)N2C1c1ccc(F)cc1 (centres undefined) | 95.4%
36 | COC1C(O)CC(OC2CC(OC3CC(O[C@@H]4C(=O)c5c(cc6cc(OC7CC(OC8CC(O)C(O)C(C)O8)C(O)C(C)O7)c(C)c(O)c6c5O)CC4[C@H](OC)[C@@H](O)C(C)=O)OC(C)C3O)OC(C)C2O)OC1C (some centres undefined) | 16.4%
37 | COC(=O)c1c2c(c(C)[n+]([O-])c1C)C(=O)C(NCc1ccccc1)=CC2=O | 7.59% (active)
38 | Oc1nc(NCc2ccccc2)sc1/C=C1\C=Nc2ncccc21 | 63.3%
39 | C=C1C(=O)O[C@H]2[C@H]1CC/C(COC(=O)/C=C\C(=O)NCc1ccc(Cn3c(=O)sn(CCCCl)c3=O)cc1)=C\CC[C@@]1(C)O[C@@H]21 | 94.8%
